Shown is part of a subset that was picked to be rich in hits.
Cycloheximide cs: Cycloheximide Counterscreen for Small Molecule Inhibitors of Shiga Toxin | cell reporter, cycloheximide protein synthesis inhibition counterscreen | max response, % | hit rate 12% among 300,000; in the data active = max response mostly above about 13%, no sharp cut-off; inactive = mostly below about 14%; note: read at 38.3 µM for the half of the compounds with a filed dose; 0% is about no effect
Shiga inhibitor: A qHTS for Small Molecule Inhibitors of Shiga Toxin; Vero cells, Shiga toxin protein synthesis inhibition reporter; inhibition, % at 38.7 µM; hit rate 9.2% among 290,000; in the data active = inhibition mostly above about 28%, no sharp cut-off; inactive = mostly below about 43%; note: 0% is about no effect
RE007 growth inh: qHTS Assay for Inhibitors of the HIV-1 protein Vpr; S. pombe RE007 Vpr strain, BacTiter-Glo ATP luminescence, 24 h; Potency, µM (highest dose often 92.2 µM), inactives show at the highest dose activity change, negative = less growth, most hits filed as inhibitors; hit rate 0.21% among 360,000; active = well fitted falling curve with a large enough effect; inconclusive = small, poorly fitted or top-dose-only effect; inactive = no such curve, though single readings can be large or run the other way; note: potency is the fitted concentration of half-maximal effect; % is set by controls: 0 for no effect and ±100 for the full control effect; nearly all actives have a fitted effect of over 50% in size
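Fission yeast strain RE007, carrying one chromosomally integrated HIV-1 vpr copy, was seeded at OD 0.01 in PMG+AL medium with 23 nL pinned compound. After 24 h at 30 °C and 99% humidity, viability was read by BacTiter-Glo luminescence.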
Giardia FBPA inh: qHTS Assay for Inhibitors of Fructose-1,6-bisphosphate Aldolase from Giardia Lamblia; A8B2U2; purified Giardia FBPA; Potency, µM (highest dose often 59.6 µM), without a hit: at the highest dose activity, negative = inhibition, actives largely listed as inhibitors; hit rate 0.71% among 290,000; note: potency is the fitted concentration of half-maximal effect; % is set by controls: 0 for no effect and ±100 for the full control effect; nearly all actives have a fitted effect of over 55% in size
Target sequence (A8B2U2 whole entry, looked up): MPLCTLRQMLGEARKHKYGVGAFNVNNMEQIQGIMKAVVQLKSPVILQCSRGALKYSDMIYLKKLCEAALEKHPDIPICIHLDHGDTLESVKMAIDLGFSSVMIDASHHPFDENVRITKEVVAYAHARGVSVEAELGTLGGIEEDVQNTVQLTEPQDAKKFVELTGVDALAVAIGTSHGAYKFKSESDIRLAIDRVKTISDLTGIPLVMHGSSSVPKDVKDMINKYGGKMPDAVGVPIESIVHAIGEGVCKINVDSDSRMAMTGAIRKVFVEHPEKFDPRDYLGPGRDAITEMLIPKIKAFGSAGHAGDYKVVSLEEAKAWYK
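40 nM FBPA preincubated 10 min at RT with compound (up to 57.5 uM final), then substrate plus GAPDH/TPI/NAD/arsenate coupling and diaphorase/resazurin added. Fluorescence read after 20 min at RT, 525/598 nm.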
Tb PYK inh: qHTS of Trypanosoma Brucei Inhibitors. pyruvate kinase (Trypanosoma brucei), Q57TT1. TbPYK enzyme, Kinase-Glo Plus ATP luminescence, 45 min. Potency, µM (top dose mostly 76.8 µM), for inactives: at the top dose activity, negative = inhibition, usual class: inhibitors. hit rate 0.12% among 410,000; note: potency is the fitted concentration of half-maximal effect; % is set by controls: 0 for no effect and ±100 for the full control effect; nearly all actives have a fitted effect of over 50% in size
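Quantitative HTS: titrated library compounds versus trypanosomal pyruvate kinase in TEA buffer (pH 7.2) containing KCl, MgCl2, BSA and Tween-20. Reactions were initiated with ADP, 130 uM final. Kinase-Glo Plus luminescence was read after 45 min at RT.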
LmPK inhibitor: qHTS Assay for Inhibitors of Leishmania Mexicana Pyruvate Kinase (LmPK); Q27686; purified LmPK, Kinase-Glo ATP luminescence, 1 h; Potency, µM (doses to about 57.5 µM), for the others: top-dose activity change, negative = inhibition, most hits filed as inhibitors; hit rate 0.37% among 290,000; AID 1721, 2009; note: potency is the fitted concentration of half-maximal effect; % is set by controls: 0 for no effect and ±100 for the full control effect
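0.1 nM LmPK, 0.5 mM PEP, 0.1 mM ADP; 50 mM imidazole pH 7.2, 7 mM MgCl2, 50 mM KCl; 1 h RT. Kinase-Glo luminescence readout, normalized to no-enzyme (full inhibition) and uninhibited wells.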
* = called active by the depositor; ? = inconclusive; / = no result shown. Unless noted, calls come from the whole dose curve; as a rule, active = well fitted curve in the direction sought with a large enough effect; inconclusive = small, poorly fitted or top-dose-only effect, or another doubt; inactive = no such curve, though single readings can be large; an effect the other way counts as inactive or inconclusive.

SMILES	Cycloheximide cs	Shiga inhibitor	RE007 growth inh	Giardia FBPA inh	Tb PYK inh	LmPK inhibitor
O=C(Nc1ccc2ccccc2n1)Nc1cccs1	-0.8	31.0	3.7%	7.4%	3.3%	4.6%
O=C(NCCc1ccccc1)c1ccc2c(c1)CCN2S(=O)(=O)c1ccccc1	/	/	/	/	14.4%	/
Cc1[nH]c2ccccc2c1C(=O)CSC(=S)N1CCCCC1	94.5*	85.0*	16.0%	-19.8%	4.3%	-2.1%
Cc1cccc(NC(=O)COc2ccc3c(c2)CCC3)n1	/	/	?	/	-12.0%	/
O=C(C1CC(c2ccc(F)cc2)=NO1)N1CCN(c2ccccc2)CC1 (centres undefined)	-5.3	-11.2	11.0%	2.6%	2.0%	-0.3%
Cc1ccc(-n2nnnc2CNC(=O)c2ccccc2F)cc1C	/	/	/	/	0.6%	/
COCCn1c(=S)[nH]c2sc3c(c2c1=O)CCC(C)C3 (centres undefined)	-1.4	2.7	0.4%	0.2%	?	-5.2%
Cn1nc(-c2ccccc2)c(-c2nc(-c3ccccc3Cl)no2)c1Cl	-2.0	-4.1	2.7%	-1.3%	-1.8%	-0.8%
O=C(N/N=C/c1cccc(F)c1)c1csc2c1CCCC2	55.2*	94.7*	32.8%	-14.0%	-9.0%	-5.8%
Cc1ccc(NC(=O)COC(=O)C2(C)CC2(Cl)Cl)cc1S(=O)(=O)N1CCOCC1 (centres undefined)	/	/	-1.2%	/	2.3%	/
CCOC(=O)c1c(C)oc2c1cc(O)c1ccccc12	34.9*	107.6*	8.2%	-21.7%	4.8%	-0.2%
Cc1cc(-c2nnc3n2CCCCC3)c(C)n1-c1ccccc1	12.1	91.0*	2.3%	0.2%	-6.3%	-1.2%
O=C(CCn1c(=O)sc2ccccc21)Nc1nccs1	33.0*	39.9	-5.9%	0.9%	-1.2%	12.6%
CS(=O)(=O)c1ccc(N)c(SSc2cc(S(C)(=O)=O)ccc2N)c1	/	/	6.7%	/	3.55µM*	/
COc1ccc(/C=N/NC(=O)c2ccc(N)cc2)cc1Cn1cc([N+](=O)[O-])cn1	9.2	-7.3	17.6%	-0.8%	2.0%	1.4%
Cc1ccccc1-n1nnnc1SCC(=O)c1c(N)n(C2CC2)c(=O)[nH]c1=O	/	/	13.9%	/	-5.1%	/
O=C(COC(=O)c1cccc([N+](=O)[O-])c1)NCc1cccs1	6.3	17.5	13.7%	2.3%	-0.8%	0.9%
CN1C(=O)NC(=O)/C(=C\C=C\c2ccccc2[N+](=O)[O-])C1=O	24.0*	30.7	-4.7%	?	?	0.3%
CN(C)S(=O)(=O)c1cccc(-c2cn3cc(Cl)ccc3n2)c1	27.6*	20.2	16.5%	-12.8%	1.3%	0.7%
COc1ccc2c(c1)c1c(c(=O)n(Cc3ccccc3)c(=O)n1CC(=O)NCc1ccc(C)cc1)n2C	/	/	/	/	-3.5%	/
S=c1[nH]nc(-c2cc(-c3ccco3)[nH]n2)n1-c1ccccc1	-6.1	-10.8	22.0%	-9.1%	?	12.6µM*
Nc1nc(SCC(=O)c2ccc([N+](=O)[O-])cc2)n[nH]1	-0.6	18.8	4.3%	-6.6%	-10.8%	-0.2%
O=C(NC1=NCCS1)c1sc2cc(F)ccc2c1Cl	76.9*	96.2*	-26.9%	1.8%	-8.3%	3.8%
C[C@@H]1CCC2[C@](C)(CO)[C@@H](O)CC[C@]2(C)[C@@]12C[C@](CO)(CC(=O)O)CO2 (some centres undefined)	-1.9	3.6	-7.6%	2.0%	0.0%	-0.2%
Cc1ccc(NC(=O)c2ccco2)c(NC(=O)C2CCCO2)c1 (centres undefined)	5.3	-8.3	0.7%	2.6%	-6.3%	2.7%
SMILES	Cycloheximide cs	Shiga inhibitor	RE007 growth inh	Giardia FBPA inh	Tb PYK inh	LmPK inhibitor
C=C1C[C@]2(O)[C@@]3(C)CCC(=O)C(C)(C)C3=C(O)C(=O)[C@@]2(C)[C@@H]2C(=O)O[C@@](C)(C(=O)OC)C(=O)[C@@]12C	25.6*	63.9*	13.3%	-3.4%	-7.1%	8.1%
COc1cccc(-c2nc(N3CCN(C)CC3)c3ccccc3n2)c1O	13.6*	34.2	-20.3%	-0.1%	-1.8%	4.8%
O=C(Nc1nccs1)c1c(O)c2c([nH]c1=O)CCCC2	12.9*	25.5	-2.5%	-2.6%	-5.4%	2.9%
CCc1ccccc1NC(=O)N1CCC(CN2CCc3ccccc3C2)CC1	/	/	/	/	4.8%	/
CCc1cccc(NC(=O)CSc2ncc3c(n2)-c2cc(Cl)ccc2N(C)S3(=O)=O)c1	/	/	/	/	0.1%	/
COc1cc(SC)ccc1C(=O)NCCc1ccccc1	49.2*	73.9*	-28.9%	-1.1%	-10.1%	0.5%
O=C(Cn1nnc2ccccc21)OCC(=O)c1ccc(F)cc1	9.4*	12.7	14.9%	-2.8%	0.8%	-0.3%

High-throughput results from PubChem BioAssay.
